Out of some 11,000 compounds screened, about 310 (2.8%) were called active. Rule as the data show it: active = activity change below about -85%; inactive = the rest. Many of the other results were omitted from the sample, so actives are more common in it than they were.
Tested on: intestinal alkaline phosphatase [Mus musculus]
Test: activators of mouse IAP, confirmation, biochemical, luminescence, single concentration (AID 434970)
Details: purified mouse IAP, CDP-Star luminescence, 30 min, at 10 µM; activation factor: measured here: IAP activation factor, stronger effect = higher value; activity change, negative = activation: stronger effect = lower value

| Structure (SMILES) | activation factor | activity change, negative = activation |
| --- | --- | --- |
| CCc1cccc(CC)c1NC(=O)CSc1nc2ccc(N3C(=O)C4C5C=CC(C5)C4C3=O)cc2s1 (stereo not given) | 0.959 | 4.1% (inactive) |
| C[C@H]1CN([C@@H](C)CO)C(=O)c2cc(NC(=O)Nc3cccc4ccccc34)ccc2O[C@@H]1CN(C)Cc1ccc(-c2ccccc2)cc1 | 2.14 | -114% (active) |
| CC(=O)Nc1ccc(SCC(=O)OCC(=O)NC(=O)NCc2ccco2)cc1 | 0.893 | 10.7% (inactive) |
| CC(OC(=O)c1cccs1)C(=O)NCC1CCCO1 (stereo not given) | 1.09 | -9% (inactive) |
| CC(NC(=O)CCSc1nc(-c2ccco2)cc(C(F)(F)F)n1)c1ccccc1 (stereo not given) | 0.94 | 6% (inactive) |
| COc1ccc(NC(=O)Nc2ccc3c(c2)C(=O)N([C@@H](C)CO)C[C@@H](C)[C@@H](CN(C)S(=O)(=O)c2cccs2)O3)cc1 | 1.76 | -75.9% (inactive) |
| Cc1ccccc1-n1nc(C(=O)O)c(C)c(C#N)c1=O | 0.98 | 2.05% (inactive) |
| CC(C)CCNC(=O)Nc1ccc2c(c1)N(C)C(=O)CS2 | 1.53 | -52.8% (inactive) |
| COCCCNC(=O)CCSc1ccc(Cl)cc1 | 0.897 | 10.3% (inactive) |
| COc1cc(C2Nc3cc(Cl)c(S(N)(=O)=O)cc3S(=O)(=O)N2)ccc1OCc1ccccc1 (stereo not given) | 0.84 | 16% (inactive) |
| COc1ccc(NC(=O)NC2CC3CCCC(C2)N3Cc2ccccc2)cc1 (stereo not given) | 2.71 | -171% (active) |
| Nc1ncnc2c1ncn2[C@@H]1O[C@H](CNS(=O)(=O)c2cc(S(=O)(=O)c3ccccc3)cs2)[C@@H](O)[C@H]1O | 1.08 | -7.65% (inactive) |
| O=C(Cc1ccccc1)NC(NC(=S)Nc1cc(Cl)ccc1Cl)C(Cl)(Cl)Cl (stereo not given) | 0.912 | 8.8% (inactive) |
| O=C(Nc1ccccc1)Nc1ccc(Cl)c(S(=O)(=O)N2CCOCC2)c1 | 1.53 | -53.4% (inactive) |
| COc1ccc(C(=O)OC(C(=O)c2ccccc2)c2ccccc2)cc1 (stereo not given) | 0.982 | 1.8% (inactive) |
| COc1cc(=O)n(C)c2cc(N(C)C)ccc12 | 0.917 | 8.35% (inactive) |
| COc1ccc(NC(=O)Nc2ccc3c(c2)C(=O)N([C@H](C)CO)C[C@H](C)[C@@H](CN(C)S(=O)(=O)c2ccc(F)cc2)O3)cc1 | 2.01 | -101% (active) |
| C#CCOCCOCCOCCNc1nc(N2CCN(C(=O)CCCCCCCCCCNC(=O)Cn3cc(C[C@@H](C)O)nn3)CC2)nc(N2CCN(C(=O)CCCCCCCCCCNC(=O)[C@@H](CCSC)n3cc(CCO)nn3)CC2)n1 | 1.97 | -96.8% (active) |
| Cc1oc(-c2cccs2)nc1CSCC(=O)NC1CC1 | 0.893 | 10.8% (inactive) |
| Cc1ccc(NC(=O)NCC2CCN(Cc3cccc(Cl)c3)CC2)cc1Cl | 1.87 | -87.3% (active) |
| COc1ccccc1C(=O)N1CCN=C1c1ccccc1 | 0.974 | 2.55% (inactive) |
| CCOC(=O)c1c(NC(=O)CSc2nnc(CNc3ccc(F)cc3)o2)sc(C(C)=O)c1C | 0.797 | 20.2% (inactive) |

| Structure (SMILES) | activation factor | activity change, negative = activation |
| --- | --- | --- |
| COc1cccc(OC)c1C(=O)Nc1cccc(C(C)=O)c1 | 0.983 | 1.65% (inactive) |
| COc1ccc(CC(NC(C)=O)C(=O)NC2CCN(C(=O)c3cnccn3)CC2)cc1 (stereo not given) | 0.93 | 7% (inactive) |
| CNC[C@@H]1Oc2ccc(NC(=O)Nc3ccccc3)cc2C(=O)N([C@@H](C)CO)C[C@H]1C | 1.61 | -61.5% (inactive) |
| COc1cccc(Cn2cnc3c(NS(=O)(=O)c4ccc(Cl)cc4Cl)c(C)c(C)cc32)c1 | 0.985 | 1.45% (inactive) |
| Cc1ccc(C(=O)NC(C)c2nc3ccccc3n2CC(=O)Nc2c(C)cc(C)cc2C)cc1 (stereo not given) | 1.1 | -10.2% (inactive) |
| O=S(=O)(Nc1ccc(Cl)c(C(F)(F)F)c1)c1cnc[nH]1 | 0.887 | 11.3% (inactive) |
| COc1ccc(CCNC(=O)c2ccc(Cl)cc2)cc1 | 1.08 | -8.2% (inactive) |
| Cc1cccc(NC(=S)NC2CC3CCCC(C2)N3Cc2cccs2)c1C (stereo not given) | 1.15 | -14.8% (inactive) |
| CC1(C)CC2CC(C)(CN2C(=O)CN2C(=O)c3ccccc3C2=O)C1 (stereo not given) | 1.09 | -8.65% (inactive) |
| CCCC1C2C(=O)N(c3ccccc3OCC)C(=O)C2ON1c1ccccc1 (stereo not given) | 1.1 | -9.6% (inactive) |
| Cc1onc(-c2ccccc2)c1C(=O)NCc1ccccn1 | 0.956 | 4.35% (inactive) |
| Cc1cc(C)c(CN2CCN(C(=O)Cn3cnc(C(=O)Nc4ccc(C)c(C)c4)n3)CC2)c(C)c1 | 1.13 | -13.2% (inactive) |
| CCc1ccc(NC(=O)NC2CCCCCCC2)cc1 | 3.13 | -213% (active) |
| C#CCOCCOCCOCCNc1nc(N2CCN(C(=O)CCCCCCCCCCNC(=O)[C@H]([C@@H](C)CC)n3cc(CCCCCN)nn3)CC2)nc(N2CCN(C(=O)CCCCCCCCCCNC(=O)[C@H]([C@@H](C)CC)n3cc(CCCCN=C(N)N)nn3)CC2)n1 | 15.6 | -1460% (active) |
| CN(C)S(=O)(=O)n1cnc(-c2ccccc2)c1-c1ccccc1 | 1.06 | -5.85% (inactive) |
| COc1ccc2[nH]c(=O)c(CN(C(C)=O)c3cccc(C)c3)cc2c1 | 0.991 | 0.9% (inactive) |
| CC(=O)c1cccc(NC(=O)Nc2ccc(C(=O)N3CCOCC3)cc2)c1 | 1.06 | -6.35% (inactive) |
| COc1ccc2[nH]c3c(c2c1)CCN1C(=O)C(CC(=O)NCCN2CCOCC2)C[C@H](C(=O)N2CCOCC2)[C@@]31CCC1CCCC1 (stereo not given in full) | 1.04 | -4.1% (inactive) |
| CCOP(=O)(OCC)C(NC(=O)Nc1ccc(Cl)cc1)c1ccccc1 (stereo not given) | 1.56 | -56.5% (inactive) |
| Cc1ccc2c(c1)c(C)c(C)n2CC(O)CN1CCOCC1 (stereo not given) | 0.95 | 5% (inactive) |
| O=C(Nc1ccc(Cl)cc1)N1CCC(c2nc(-c3ccccc3Cl)no2)CC1 | 1.1 | -9.8% (inactive) |
| CC(=O)c1c(C)[nH]c(C(=O)N2CCN(c3cc(Cl)ccc3C)CC2)c1C | 1.14 | -13.5% (inactive) |

| Structure (SMILES) | activation factor | activity change, negative = activation |
| --- | --- | --- |
| CCOC(=O)/C=C(\C)Nc1cc(C)nn1-c1ccccc1 | 1.04 | -4.05% (inactive) |
| CCc1cc(Cn2nc(-c3ccccc3)cc2C(=O)NCc2ccc(C)cc2)on1 | 1.7 | -69.7% (inactive) |
| CCOC(=O)CSc1nc(-c2ccc(OC)cc2)ns1 | 1 | 0.05% (inactive) |
| O=C1CC(c2nc3ccccc3[nH]2)CN1c1ccccc1 (stereo not given) | 0.951 | 4.9% (inactive) |
| CC(C)=CCC/C(C)=C/CNC(=O)C[C@H]1C[C@H](C(=O)N(C(C)C)C(C)C)[C@@]2(C)c3[nH]c4ccc(Cl)cc4c3CCN2C1=O | 1.25 | -25.1% (inactive) |
| CCOC(=O)c1ccc(NC(=O)NC2CC3CCC(C2)N3Cc2nnnn2Cc2ccco2)cc1 (stereo not given) | 1.95 | -94.8% (inactive) |
| CC(NC(=O)CCSc1nc(-c2ccc3c(c2)OCO3)cc(C(F)(F)F)n1)c1ccccc1 (stereo not given) | 0.978 | 2.2% (inactive) |
| C[C@H]1CN([C@@H](C)CO)C(=O)c2cccc(NC(=O)Nc3ccc(C(F)(F)F)cc3)c2O[C@@H]1CN(C)S(=O)(=O)c1ccc(Cl)cc1 | 1.47 | -46.7% (inactive) |
| CSc1cccc(NC(=O)Nc2ccc(Cl)cc2)c1 | 2.06 | -106% (active) |
| COCc1ccc(CN2CCC(C(=O)Nc3cccc(-c4cccc(Cl)c4)c3)CC2)o1 | 4.36 | -336% (active) |
| Cc1cc(Br)cc2c1NC(=O)C2(c1c(C)n(C)n(-c2ccccc2)c1=O)c1c(C)n(C)n(-c2ccccc2)c1=O | 1.02 | -2.5% (inactive) |
| CCCc1[nH]nc2c1C(Cc1ccccc1)C(C#N)=C(N)O2 (stereo not given) | 0.921 | 7.85% (inactive) |
| O=C(NCCCN1CCCCC1)c1ccc2c(=O)n(CCc3ccccc3)c(=O)[nH]c2c1 | 0.91 | 9% (inactive) |
| O=C(Nc1cccc(F)c1)NC1CCCCCCC1 | 2.42 | -142% (active) |
| O=C(c1cc(-c2cccs2)on1)N1CCN(C(c2ccccc2)c2ccccc2)CC1 | 0.971 | 2.95% (inactive) |
| CCc1ccc(C(C)NC(=S)NCc2ccc(F)cc2)cc1 (stereo not given) | 1.11 | -10.5% (inactive) |
| COc1ccccc1NC(=O)CCNS(=O)(=O)c1ccc2[nH]c(=O)oc2c1 | 0.265 | 73.5% (inactive) |
| CCOC(=O)c1ccc(-n2c(C)nc3c(cnn3-c3ccc(Cl)cc3)c2=O)cc1 | 0.964 | 3.55% (inactive) |
| C[C@@H]1CN([C@@H](C)CO)C(=O)c2cc(NC(=O)Nc3ccccc3)ccc2O[C@H]1CN(C)C(=O)Nc1cccc2ccccc12 | 1.8 | -79.6% (inactive) |
| CC(=O)NC(NC(=S)Nc1ccc(N=Nc2ccccc2C)cc1C)C(Cl)(Cl)Cl (stereo not given) | 0.848 | 15.2% (inactive) |
| Cc1ccc(N2C(=O)/C(=C/c3ccco3)SC2=S)cc1 | 0.396 | 60.5% (inactive) |
| c1coc(C2Nc3ccccc3C3OCCC23)c1 (stereo not given) | 1.1 | -10.4% (inactive) |

| Structure (SMILES) | activation factor | activity change, negative = activation |
| --- | --- | --- |
| CC(C)N(C(=O)[C@H]1C[C@H](CC(=O)NCCc2ccccn2)C(=O)N2CCc3c([nH]c4cc(-c5ccco5)ccc34)[C@]12C)C(C)C | 1.14 | -14.4% (inactive) |
| COc1cccc(NC(=O)NC(C)C2CC3CCC2C3)c1 (stereo not given) | 1.97 | -96.6% (active) |
| Cc1ccc(C)c(N2CCN(C(=O)CCc3nc(-c4ccc(Br)cc4)no3)CC2)c1 | 1.04 | -4.15% (inactive) |
| Fc1cccc(NC(=S)NCc2ccccc2Cl)c1 | 1.27 | -27.2% (inactive) |
| O=C(C1CCCN1C(=O)c1cccs1)N1CCN(Cc2ccc3c(c2)OCO3)CC1 (stereo not given) | 0.924 | 7.55% (inactive) |
| CN1CCN(S(=O)(=O)c2ccc(SCCOc3ccccc3)nc2)CC1 | 0.96 | 4% (inactive) |
| C[C@H](CO)N1C[C@H](C)[C@@H](CN(C)C(=O)NC2CCCCC2)Oc2ccc(NC(=O)Nc3ccccc3)cc2C1=O | 2 | -99.6% (active) |
| N/C(COc1cccc(Cl)c1)=N\NS(=O)(=O)c1ccccc1 | 0.875 | 12.6% (inactive) |
| COc1cc(/C=C(\C#N)c2nc3ccc(C)cc3[nH]2)c([N+](=O)[O-])cc1OC | 0.806 | 19.4% (inactive) |
| O=C(Nc1ccc(F)cc1)Nc1cccc(Br)c1 | 1.74 | -73.8% (inactive) |
| C[C@H](CO)N1C[C@H](C)[C@@H](CN(C)C(=O)Nc2ccc(C(F)(F)F)cc2)Oc2ccc(NC(=O)Nc3ccccc3)cc2C1=O | 1.71 | -71.5% (inactive) |
| O=C(Nc1cccc(F)c1)Nc1cccc(Cl)c1 | 2.11 | -111% (active) |
| CCNC(=O)COc1cc(C)c(Cl)c(C)c1 | 1 | -0.4% (inactive) |
| Cc1cc(C)cc(NC(=O)NC2CCCCCCC2)c1 | 3.37 | -237% (active) |
| CS(=O)(=O)Nc1ccccc1C(=O)c1ccccc1 | 1.04 | -3.7% (inactive) |
| O=C(Nc1ccc(Br)cc1)Nc1ccccc1F | 1.81 | -81.1% (inactive) |
| CCCCNC(=O)C(C1CCCCC1)N(CCN(C)C)C(=O)CCCN1C(=O)NC(c2ccc(-c3ccccc3)cc2)C(C(=O)OCc2ccccc2)=C1C (stereo not given) | 2.49 | -148% (active) |
| COc1ccc(NC(=O)C2CCCN2c2ccc(OC)c(OC)c2)cc1OC (stereo not given) | 1.14 | -14.2% (inactive) |
| COc1ccc(NC(=O)Nc2ccc3c(c2)C(=O)N([C@H](C)CO)C[C@H](C)[C@@H](CN(C)C(=O)Nc2ccc4c(c2)OCO4)O3)cc1 | 1.63 | -62.9% (inactive) |

— PubChem BioAssay AID434970 (Sanford-Burnham Center for Chemical Genomics, 2010)
